These results are taken from PubChem BioAssay (NCATS).

Test [1] has as its target Cytochrome P450 1A2 (Homo sapiens) (UniProt P05177). As to the kind of experiment: p450-cyp1a2 (AID 410; calls by dose curve; further: potency means the concentration at half of the fitted maximal effect). In short, it runs like this: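 Luminescent readout of luciferin formed from Luciferin-ME by human CYP1A2; data normalized against complete inhibition by 57 uM furafylline. Enzyme 20nM, substrate 100uM at Km, 100mM KPO4 buffer, 60 min reaction at room temperature.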

In test [2] the target is Glucocorticoid receptor (Homo sapiens) (UniProt P04150). Kind of test: GR-GFP Redistribution (AID 450;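 active means compounds whose dose series gives a full or clear partial fitted curve of increased nuclear translocation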; further: potency means the concentration at half of the fitted maximal effect). The settings on record: U2OS GR-GFP nuclear translocation, laser cytometry, 2 h.
For test [3] the target is unchanged. Kind of test: GR-EFC Redistribution (AID 451; calls by dose curve; further: potency means the concentration at half of the fitted maximal effect). Conditions: CHO-K1 GR-EFC translocation, beta-gal luminescence, 2 h. The essentials:
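CHO-K1 cells stably expressing nuclear-localized β-gal enzyme acceptor and GR fused C-terminally to the enzyme donor fragment; ligand-driven nuclear translocation restores β-gal by complementation. Compounds titrated up to 46 uM final, 2 h at 37 °C; luminescence read.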

For test [4], the target named is Mitogen-activated protein kinase 10 (Mus musculus) (UniProt Q61831). Kind of test: JNK3 AlphaScreen Assay (AID 530; active means well fitted curve in either direction with a large enough effect, not every such curve was filed as active;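 further: kinase came from lysate of stimulated human HepG2 cells; signal reports phosphorylation of biotinylated GST-cJun 1-79 at Ser73 with 10 µM ATP; series mostly up to about 57 µM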). The essentials: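 Inhibitors reduce antibody binding to phosphorylated biotin-cJun, lowering AlphaScreen luminescence. Lysates from HepG2 cells pre-activated by IL-1beta plus TNF-alpha supplied JNK3; compounds were titrated.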
(In general: Bead proximity is the source of the signal in Alpha formats.)

For test [5], the target named is Cytochrome P450 2C9 (Homo sapiens) (UniProt P11712). As to the kind of experiment: qHTS Assay for Inhibitors and Substrates of Cytochrome P450 2C9 (AID 883). Further: nearly all actives have a fitted effect of over 60% in size. Further: potency means the concentration at half of the fitted maximal effect. In short, it runs like this: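 CYP2C9 deoxyluciferin hydroxylation, 37C, 60 min with NADPH regeneration; 10nM enzyme, 100uM Luciferin-H (KM). Glo detection reagent stopped reaction; luminescence normalized to sulphaphenazole (57uM) full inhibition.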

In test [6] the target is Cytochrome P450 2D6 (Homo sapiens) (UniProt P10635). Kind of test: qHTS Assay for Inhibitors and Substrates of Cytochrome P450 2D6 (AID 891). Further: nearly all actives have a fitted effect of over 60% in size. Further: potency means the concentration at half of the fitted maximal effect. In short, it runs like this: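 Human CYP2D6 (5 nM) with 30 uM Luciferin-ME EGE (at Km) in 100 mM KPO4, compound preincubated 10 min, then NADPH regeneration system for 60 min at room temperature. Luciferin read by luminescence; normalized to 1.43 uM quinidine.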
In general terms: Quantitative high-throughput screening tests each substance at several concentrations.

Test [7] concerns the target Cytochrome P450 2C19 (Homo sapiens) (UniProt P33261). As to the kind of experiment: qHTS Assay for Inhibitors and Substrates of Cytochrome P450 2C19 (AID 899). Further: nearly all actives have a fitted effect of over 60% in size. The essentials:
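In 50mM KPO4, the reaction held 5nM enzyme and KM-level (10uM) Luciferin-H EGE; it ran 60 min at 37C after NADPH regeneration and a 10 min compound preincubation. Luminescence values were scaled to 57uM ketoconazole as complete inhibition.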

Test [8] addresses 3',5'-cyclic-AMP phosphodiesterase 4B (Homo sapiens) (UniProt Q07343). As to the kind of experiment: qHTS Assay for Inhibitors of PDE-IV (AID 607; active means well fitted activation curve with a large enough effect in the main read-out, with a control signal flat, not every such curve was filed as active). The essentials: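 The readout is membrane depolarisation from a cAMP-sensing CNG channel, detected with a potential dye at ex 535/em 590. Cells were HEK293-derived (endogenous PDE-IV) at 1000 cells/well, titrated up to 22.9 uM final.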

For test [9], the target named is Cytochrome P450 3A4 (Homo sapiens) (UniProt P08684). As to the kind of experiment: qHTS Assay for Inhibitors and Substrates of Cytochrome P450 3A4 (AID 884). Further: potency means the concentration at half of the fitted maximal effect; nearly all actives have a fitted effect of over 50% in size. The essentials:
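20 nM human CYP3A4 with 25 uM Luciferin-PPXE (at KM) in 200 mM KPO4, preincubated 10 min with compound; NADPH regeneration started a 60 min RT reaction. Luciferin detected by luminescence, normalized to 57 uM ketoconazole as full inhibition.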

Test [10] has the same target. As to the kind of experiment: qHTS Assay for Activators of Cytochrome P450 3A4 (AID 885). Further: nearly all actives have a fitted effect of over 65% in size. In short, it runs like this: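 Steps: enzyme/substrate mix dispensed; compound added, 10 min RT; NADPH regeneration solution added, 60 min RT; luciferin detection buffer stops reaction; 20 min later luminescence measured.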

A number with no mark means an inactive call. Results filed as inconclusive are left out. Active and inactive are the calls of the source. Unless noted, the call rests on the fitted dose curve; in most records, active means well fitted curve in the direction sought with a large enough effect; inconclusive means small, poorly fitted or top-dose-only effect, or another doubt; inactive means no such curve, though single readings can be large; an effect the other way counts as inactive or inconclusive.

Chain of 3',5'-cyclic-AMP phosphodiesterase 4B (Homo sapiens) (Q07343 whole entry, looked up): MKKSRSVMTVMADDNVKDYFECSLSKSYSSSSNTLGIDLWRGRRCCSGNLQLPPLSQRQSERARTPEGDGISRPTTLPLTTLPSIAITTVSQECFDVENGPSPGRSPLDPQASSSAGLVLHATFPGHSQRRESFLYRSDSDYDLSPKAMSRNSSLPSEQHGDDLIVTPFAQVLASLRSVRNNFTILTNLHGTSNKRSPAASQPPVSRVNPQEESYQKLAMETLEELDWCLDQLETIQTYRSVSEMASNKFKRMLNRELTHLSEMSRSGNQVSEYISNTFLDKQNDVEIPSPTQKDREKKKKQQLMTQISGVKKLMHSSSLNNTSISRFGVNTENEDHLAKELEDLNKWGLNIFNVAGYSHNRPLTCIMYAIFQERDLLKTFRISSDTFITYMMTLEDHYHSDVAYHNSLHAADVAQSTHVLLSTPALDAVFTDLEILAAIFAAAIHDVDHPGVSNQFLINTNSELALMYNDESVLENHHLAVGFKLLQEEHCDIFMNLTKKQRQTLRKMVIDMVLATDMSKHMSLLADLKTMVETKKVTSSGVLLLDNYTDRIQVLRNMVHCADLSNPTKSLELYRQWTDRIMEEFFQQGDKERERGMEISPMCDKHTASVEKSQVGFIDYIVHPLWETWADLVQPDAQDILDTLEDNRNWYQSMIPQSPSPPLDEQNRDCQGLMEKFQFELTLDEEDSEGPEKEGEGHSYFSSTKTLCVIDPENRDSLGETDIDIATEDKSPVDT
Chain of Cytochrome P450 2C19 (Homo sapiens) (P33261 whole entry, looked up): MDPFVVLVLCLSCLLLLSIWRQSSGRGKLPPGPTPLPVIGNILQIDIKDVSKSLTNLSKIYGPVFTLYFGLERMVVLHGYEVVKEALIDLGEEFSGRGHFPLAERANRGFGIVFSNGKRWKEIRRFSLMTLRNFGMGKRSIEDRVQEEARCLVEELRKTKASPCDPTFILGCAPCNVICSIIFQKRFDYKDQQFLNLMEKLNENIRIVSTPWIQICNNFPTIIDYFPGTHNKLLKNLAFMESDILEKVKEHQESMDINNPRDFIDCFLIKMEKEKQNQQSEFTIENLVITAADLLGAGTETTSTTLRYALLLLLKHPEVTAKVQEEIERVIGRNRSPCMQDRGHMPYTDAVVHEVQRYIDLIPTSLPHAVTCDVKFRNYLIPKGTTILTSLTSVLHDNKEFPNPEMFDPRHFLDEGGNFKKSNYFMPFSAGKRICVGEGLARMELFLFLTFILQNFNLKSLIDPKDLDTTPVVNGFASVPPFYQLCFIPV
Chain of Cytochrome P450 2C9 (Homo sapiens) (P11712 whole entry, looked up): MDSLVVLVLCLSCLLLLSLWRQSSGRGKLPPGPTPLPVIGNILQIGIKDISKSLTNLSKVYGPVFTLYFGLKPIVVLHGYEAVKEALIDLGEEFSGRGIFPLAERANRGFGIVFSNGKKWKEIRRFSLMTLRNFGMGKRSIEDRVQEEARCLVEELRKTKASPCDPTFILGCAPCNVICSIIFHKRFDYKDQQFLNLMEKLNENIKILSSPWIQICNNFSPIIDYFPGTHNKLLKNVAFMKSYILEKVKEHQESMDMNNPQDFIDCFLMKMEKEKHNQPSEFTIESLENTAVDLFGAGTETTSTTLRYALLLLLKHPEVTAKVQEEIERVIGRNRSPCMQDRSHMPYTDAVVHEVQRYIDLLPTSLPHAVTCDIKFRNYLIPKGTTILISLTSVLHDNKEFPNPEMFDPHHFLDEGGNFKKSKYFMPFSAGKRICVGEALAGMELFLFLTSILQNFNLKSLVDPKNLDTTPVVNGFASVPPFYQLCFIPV
Chain of Cytochrome P450 1A2 (Homo sapiens) (P05177 whole entry, looked up): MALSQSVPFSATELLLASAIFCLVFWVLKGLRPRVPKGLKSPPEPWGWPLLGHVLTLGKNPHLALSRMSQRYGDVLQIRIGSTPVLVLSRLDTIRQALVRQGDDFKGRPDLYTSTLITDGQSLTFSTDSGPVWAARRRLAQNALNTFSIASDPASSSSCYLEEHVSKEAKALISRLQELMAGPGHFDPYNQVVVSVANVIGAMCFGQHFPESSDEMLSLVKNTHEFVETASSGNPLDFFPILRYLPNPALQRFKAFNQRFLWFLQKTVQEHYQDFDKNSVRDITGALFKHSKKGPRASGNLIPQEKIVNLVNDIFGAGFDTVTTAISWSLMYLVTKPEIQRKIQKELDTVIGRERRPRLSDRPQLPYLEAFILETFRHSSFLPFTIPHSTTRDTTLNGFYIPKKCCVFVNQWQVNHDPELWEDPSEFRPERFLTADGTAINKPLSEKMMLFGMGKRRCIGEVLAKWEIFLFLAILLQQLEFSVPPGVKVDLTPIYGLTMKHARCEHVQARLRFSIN
Chain of Cytochrome P450 2D6 (Homo sapiens) (P10635 whole entry, looked up): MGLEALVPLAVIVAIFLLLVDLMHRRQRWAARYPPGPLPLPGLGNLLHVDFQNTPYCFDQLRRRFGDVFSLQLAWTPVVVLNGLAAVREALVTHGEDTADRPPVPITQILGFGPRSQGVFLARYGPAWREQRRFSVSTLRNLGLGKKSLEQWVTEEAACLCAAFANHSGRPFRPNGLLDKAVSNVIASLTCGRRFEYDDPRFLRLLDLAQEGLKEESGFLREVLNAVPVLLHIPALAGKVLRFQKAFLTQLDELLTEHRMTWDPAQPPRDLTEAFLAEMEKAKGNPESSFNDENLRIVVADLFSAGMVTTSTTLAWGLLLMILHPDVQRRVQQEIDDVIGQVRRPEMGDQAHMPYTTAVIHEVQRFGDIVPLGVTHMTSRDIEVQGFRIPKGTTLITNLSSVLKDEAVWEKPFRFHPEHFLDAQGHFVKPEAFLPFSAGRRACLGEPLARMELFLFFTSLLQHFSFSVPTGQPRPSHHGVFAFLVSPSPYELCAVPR
Chain of Glucocorticoid receptor (Homo sapiens) (P04150 whole entry, looked up): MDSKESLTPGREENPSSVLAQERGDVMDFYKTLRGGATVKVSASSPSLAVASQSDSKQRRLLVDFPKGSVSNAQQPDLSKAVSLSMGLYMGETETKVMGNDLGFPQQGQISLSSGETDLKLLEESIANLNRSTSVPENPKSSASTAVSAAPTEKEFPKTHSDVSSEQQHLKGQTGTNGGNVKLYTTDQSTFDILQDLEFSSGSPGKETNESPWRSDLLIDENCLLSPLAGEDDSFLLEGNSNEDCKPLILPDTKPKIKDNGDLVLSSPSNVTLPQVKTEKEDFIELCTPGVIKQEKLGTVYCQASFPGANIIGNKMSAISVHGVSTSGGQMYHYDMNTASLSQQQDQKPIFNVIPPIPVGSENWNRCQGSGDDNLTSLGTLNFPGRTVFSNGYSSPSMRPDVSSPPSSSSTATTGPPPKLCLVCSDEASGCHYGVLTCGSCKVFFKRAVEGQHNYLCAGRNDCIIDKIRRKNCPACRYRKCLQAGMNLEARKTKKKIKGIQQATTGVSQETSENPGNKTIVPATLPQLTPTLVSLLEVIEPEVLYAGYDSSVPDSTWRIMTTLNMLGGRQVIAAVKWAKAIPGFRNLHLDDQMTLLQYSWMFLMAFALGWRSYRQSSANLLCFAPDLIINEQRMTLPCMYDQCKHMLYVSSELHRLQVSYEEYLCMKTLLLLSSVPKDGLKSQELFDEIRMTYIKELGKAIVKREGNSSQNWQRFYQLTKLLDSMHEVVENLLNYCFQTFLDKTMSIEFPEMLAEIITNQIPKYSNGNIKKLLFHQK
Chain of Cytochrome P450 3A4 (Homo sapiens) (P08684 whole entry, looked up): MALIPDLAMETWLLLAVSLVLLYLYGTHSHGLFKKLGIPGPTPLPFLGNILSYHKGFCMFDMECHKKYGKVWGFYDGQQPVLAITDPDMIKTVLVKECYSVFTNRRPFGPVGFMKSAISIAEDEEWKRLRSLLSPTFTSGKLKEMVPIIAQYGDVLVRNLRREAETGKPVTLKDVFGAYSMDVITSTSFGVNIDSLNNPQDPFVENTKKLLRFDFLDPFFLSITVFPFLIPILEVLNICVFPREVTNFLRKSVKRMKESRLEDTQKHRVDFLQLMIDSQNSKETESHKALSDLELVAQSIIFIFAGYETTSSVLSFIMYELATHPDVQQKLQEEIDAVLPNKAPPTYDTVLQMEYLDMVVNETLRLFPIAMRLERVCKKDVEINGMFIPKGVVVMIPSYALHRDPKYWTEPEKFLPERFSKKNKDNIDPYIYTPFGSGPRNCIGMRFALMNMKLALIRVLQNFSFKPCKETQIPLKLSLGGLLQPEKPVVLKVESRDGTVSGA

With `CCN1C[C@@]2(C)CC[C@H](O)[C@@]34[C@@H]5C[C@H]6[C@H](O)[C@@H]5[C@](O)(C[C@@H]6OC)[C@H](C[C@@H]23)[C@H]14`, the Potency result in test [1], in [5], in test [6] and in [7] was “inactive” in each case. The Potency in test [2] and in test [3] was more than 46 µM in each case. Besides, the molecule was classed as inactive in test [4].
For `C[C@H]1C(=O)O[C@H]2CCN3CC=C(COC(=O)[C@](C)(O)[C@@]1(C)O)[C@H]23`, the Potency result in test [1], in test [5], in test [6] and in test [7] was “inactive” in each case. Moreover, the Potency in [2] and in [3] was more than 46 µM in each case. Further, the result in test [4] was inactive.
Take `CC[C@H]1CN2CC[C@@H]1C[C@@H]2[C@H](O)c1ccnc2ccccc12`: the Potency entry in test [1], in test [5] and in test [7] was “inactive” in each case. For the same molecule, the Potency in [2] was more than 46 µM; in [6], 3.16 µM (active). For the same molecule, the result in test [4] and in [8] was inactive.
Regarding `CC(=O)N1C[C@@H]2C[C@H](C1)c1cccc(=O)n1C2`, the Potency result in [1], in [5], in [6] and in test [7] was “inactive” each time. The Potency in [2] was more than 46 µM. Further, the result in test [4] and in test [8] was inactive.
As for `COC(=O)C1(C)C=C2C(=C(C)C(=O)C2C)CN1` (stereo unspecified), the Potency in test [1] was 31.6 µM (active). The molecule was classed as inactive in test [4] and in test [8].
`CC(C)[C@H]1C(=O)N2CCC[C@@H]2[C@]2(O)O[C@@](NC(=O)[C@H]3C=C4c5cccc6[nH]cc(c56)C[C@H]4N(C)C3)(C(C)C)C(=O)N12`: the Potency in [1] was 31.6 µM (active); in test [2] it was more than 46 µM; in test [3], more than 46 µM. Besides, in test [6], the Potency entry was “inactive”.
For `CCCc1cc2c(n1Cc1cccc(Cl)c1)C(C)C1CN(C(=O)c3ccccc3)C(C)(C(=O)OC)C21` (stereo unspecified), the Potency in [1] was 31.6 µM (active); in test [5], 5.01 µM (active); in [9], 5.01 µM (active). In addition, the result in test [4] and in test [8] was inactive. Also, the Potency entry in test [10] was “inactive”.
On to `C[C@@H](CO)NC(=O)[C@H]1C=C2c3cccc4[nH]cc(c34)C[C@H]2N(C)C1`, for which the figures for the Potency in test [1], in test [2] and in test [6] were 31.6 µM (active), more than 46 µM and 12.6 µM (active), respectively. Moreover, the call in [4] and in test [8] was inactive. In addition, the Potency entry in test [5] and in [7] was “inactive” in each case.
As for `O=C(O)[C@H]1C[C@@H]1[C@H](NP(=O)(c1ccccc1)c1ccccc1)c1ccccc1`, the Potency result in [1] was “inactive”. For the same molecule, the outcome in [4] and in test [8] was inactive.
